Screening data: PubChem, National Center for Advancing Translational Sciences (NCATS)
ERK EGF block: inhibitors of EGF-stimulated ERK signaling pathway; HEK293-V1b, EGF-stimulated phospho-ERK AlphaScreen; Potency, µM (top dose mostly 11.5 µM), usual class: inhibitors; 130,000 compounds, 0.41% hits; AID 1454; further: nearly all actives have a fitted effect of over 55% in size
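Compounds are titrated over HEK293-V1b cells kept overnight in 1% FBS. After 30 min at 37C, EGF (25 nM final) triggers ERK phosphorylation for 5 min, measured by AlphaScreen in lysates.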
HTT aggregate: reduces HttQ103-GFP aggregates in PC12 cells; Potency, µM (doses to about 46.1 µM), most hits filed as inhibitors; PC12 HttQ103-GFP aggregates, Acumen cytometry, 40 h; 220,000 compounds, 1.1% hits; further: nearly all actives have a fitted effect of over 60% in size
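Huntingtin Q103 exon 1–GFP aggregates in induced PC12 cells (100 nM tebufenozide) were quantified by cytometry from lysates, with compounds dosed in titration.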
GLA inh pH 4.5: inhibitors of human alpha-galactosidase A at pH 4.5 | P06280 | purified enzyme, 4-MU-alpha-Gal fluorescence, pH 4.5 | activity change, negative = inhibition, % at 105 µM | 230,000 tested, under 10 active | AID 1467
Target sequence (P06280 whole entry, looked up): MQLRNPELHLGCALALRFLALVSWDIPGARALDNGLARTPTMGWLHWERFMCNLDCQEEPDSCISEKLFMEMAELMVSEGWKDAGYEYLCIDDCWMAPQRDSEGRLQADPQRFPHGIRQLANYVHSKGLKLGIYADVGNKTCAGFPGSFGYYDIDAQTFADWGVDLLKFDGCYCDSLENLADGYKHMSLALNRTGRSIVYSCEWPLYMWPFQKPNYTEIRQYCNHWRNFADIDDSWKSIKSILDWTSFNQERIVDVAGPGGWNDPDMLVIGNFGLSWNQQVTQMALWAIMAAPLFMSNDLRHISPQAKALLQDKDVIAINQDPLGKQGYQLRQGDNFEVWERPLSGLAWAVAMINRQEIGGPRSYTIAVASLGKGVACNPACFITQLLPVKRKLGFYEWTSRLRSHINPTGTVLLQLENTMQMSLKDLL
GLA spleen mod: alpha-galactosidase A (human) modulation. P06280. human spleen homogenate, 4MU-alpha-Gal fluorescence, 40 min. Potency, µM (highest dose often 80 µM), most hits filed as inhibitors. 240,000 compounds, 0.008% hits. AID 2107
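Human spleen homogenate (1 ug) as enzyme source, 4-methylumbelliferyl-alpha-D-galactopyranoside 1 mM final, citrate/phosphate pH 5.0 with 0.01% Tween-20. Compounds 40 min at 37C, NaOH/glycine stop; fluorescence Ex 365/Em 440, Hill-fit AC50.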
HTT ATP protect: protects HTT-Q103 PC12 cells, measured by ATP; PC12 HTT-Q103 induced, cytoprotection, ATP luminescence, 40 h; Potency, µM (top dose mostly 56.4 µM), actives largely listed as activators; 230,000 compounds, 0.14% hits; AID 1471; further: nearly all actives have a fitted effect of over 45% in size
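Compounds were screened for protection of PC12 cells against cell death after tebufenozide induction (100 nM final) of mutant Huntingtin exon 1 (Q103) fused to GFP.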
A number is an active result; - = inactive; ? = inconclusive; . = not tested or not shown; ! = not active in a repeat; [ ] = remark or other dose. Most compounds without a hit are left out; they make up all but 1.2% or so of the library. The call rests on the fitted dose curve; in most records, active means well fitted curve in the direction sought with a large enough effect; inconclusive means small, poorly fitted or top-dose-only effect, or another doubt; inactive means no such curve, though single readings can be large; an effect the other way counts as inactive or inconclusive.

SMILES	ERK EGF block	HTT aggregate	GLA inh pH 4.5	GLA spleen mod	HTT ATP protect
C[N+]1(Cc2ccccc2)CCC(C(=O)OCC2CCCC2)CC1 (centres undefined)	.	.	.	-	-
Cc1ccc(S(=O)(=O)CC2CSc3nc4ccccc4n32)cc1 (centres undefined)	.	7.08µM	-	-	3.98µM
Cc1cc(=O)oc2cc(O)cc(O)c12	.	.	.	-	-
Cc1c(C(=O)O)c(O)cc2c1C(=O)c1c(O)c([C@@H]3O[C@H](CO)[C@@H](O)[C@H](O)[C@@H]3O)c(O)c(O)c1C2=O	.	.	.	.	-
Cc1cc(C(=O)N2CCN(c3ccc(C(F)(F)F)cn3)CC2)c(C)o1	-	-[9.22 µM]	-	-	-[10 µM]
O=c1[nH]c(=O)n([C@H]2C[C@H](O)[C@@H](CO)O2)cc1Br	-	-	-	-	3.5µM!
Cc1c(Cl)cccc1NC(=O)c1cc(-c2ccc(O)cc2)on1	.	.	.	.	-
c1ccc(-c2nc(N3CCCCCC3)nc(-n3ccnc3)n2)cc1	.	-	-	-	-
COc1cccc(/C=N/NC(=O)c2ccc(-c3ccccc3)cc2)c1O	.	?	-	-	-
Cc1ccccc1-c1cc(C(=O)Nc2sc(C)c(C)c2C(N)=O)c2ccccc2n1	.	?	-	-	-
Cc1csc2ncnc(N3CCN(C(=O)Nc4ccc(OC(F)(F)F)cc4)CC3)c12	28µM	-[9.22 µM]	-	-	-[10 µM]
O=c1c(-c2cccc(F)c2)nc2cncnc2n1Cc1ccccc1	?	.	.	-	-
O=C(Nc1nc(NC(=O)c2ccco2)n(-c2ccccc2)n1)c1ccccc1	.	?	-	-	3.98µM
CCCCCCCCCCCCCCCC(=O)NCC(COP(=O)([O-])OCC[N+](C)(C)C)OCC (centres undefined)	25µM	.	-	-	.
COC(=O)C1=C(C(=O)OC)[C@@H]2N(C)c3ccc(OC)cc3[C@@]23C[C@@H](C(=O)OC)N(S(=O)(=O)c2ccc4c(c2)OCCN4C)C3=N1	.	.	-	-[17.5 µM]	-[10 µM]
CCOc1ccccc1N1CCN(C(=O)CCCN2C(=O)c3cccc4cccc(c34)C2=O)CC1	-	20µM	-	-	-[10 µM]
COC(=O)[C@@]1(Cc2ccc(OC)cc2)[C@H]2c3cc(C(=O)N4CCCC4)n(Cc4ccc(Cl)c(C(F)(F)F)c4)c3C[C@H]2CN1C(=O)c1ccccc1	-	.	-	-	10µM
CC(=O)c1cccc(NC(=O)Nc2cccnc2)c1	-	7.94µM	-	-	-[0.074 µM]
Cc1noc2ncnc(Sc3ccccc3Cl)c12	.	5.01µM	-	-	-
CCNC(=O)NCc1cccc(Cl)c1	.	-	.	.	-
COc1ccc(C(C#N)N2CCCCC2)cc1OC (centres undefined)	.	-	-	-	-[10 µM]
C/C(=N\NC(=O)c1ccc(CN2CCc3ccccc3C2)cc1)c1ccccc1O	?	10µM	-	-	-
CC1=NN(c2ccccc2)C(=O)/C1=C/C=C/c1ccccc1	16µM	?	-	-	.
COCCCNCCCOc1ccc(Cl)cc1C(C)(C)C	?	7.9µM	-	-	.
COc1ccc(C2C=C(c3ccc(Br)s3)Nc3ncnn32)cc1OC (centres undefined)	.	11µM	-	-	-[10 µM]
SMILES	ERK EGF block	HTT aggregate	GLA inh pH 4.5	GLA spleen mod	HTT ATP protect
CCC(=O)Oc1c(C(=O)CC)cc2c(C)cc(=O)oc2c1C	-	13µM	-	-	.
COc1cccc(/C=N/Nc2ncnc3c2ncn3Cc2ccccc2)c1O	13µM	?	-	-	.
O=C(Nc1cccc(S(=O)(=O)N2CCCCC2)c1)Nc1ccc(Cl)cc1Cl	-	14µM	-	-	-[10 µM]
COc1ccccc1N1CCN(CCCCN2C(=O)c3ccccc3C2=O)CC1	-	.	-	10µM!	-
Cc1ccc(Sc2c(C=O)c3ccccc3n2C)cc1	.	10µM	-	-	-[10 µM]
CC1=NN(c2cccc(C(=O)O)c2)C(=O)/C1=C\C=C\c1ccco1	-	-	-	-	-[10 µM]
COc1ccc2[nH]cc(C(O)CN3CCN(c4ccccc4)CC3)c2c1 (centres undefined)	.	?	-	-	-[0.074 µM]
COc1ccc(COC(=O)N/N=C2/C[C@@H](O)[C@@H](O)[C@@H]3[C@@H]4C(=O)N([C@@H](C)c5ccccc5)C(=O)[C@H]4CC[C@H]23)cc1	.	.	.	-[17.5 µM]	-[10 µM]
N#CCCN1CCCc2cc(N=Nc3ccc(C(F)(F)F)cc3)ccc21	22µM	-[9.22 µM]	-	-	-[10 µM]
CC1(OC(=O)C2CCCC2)C(=O)C=C2C=C(c3ccsc3)N(c3cccc(C#N)c3)C=C2C1=O (centres undefined)	.	.	-	-[17.5 µM]	-[10 µM]
O=C(Nc1cccc(O)c1)c1cccc(S(=O)(=O)N2CCCC2)c1	.	-	-	-	2.8µM
O=C1CC[C@H](C(=O)O)N1	.	.	.	-	-
O=C(CN1CCc2ccccc21)NN1CC(=O)N(c2ccc(Cl)cc2)CC1=O	17.8µM	-[9.22 µM]	-	-	-[10 µM]
C=CC[n+]1c(-c2ccc(OC)c(OC)c2)csc1NNC(=O)Nc1ccccc1	.	13µM	-	-	-
O=C(c1ccccc1)N1CCC(c2nc(-c3ccc(S(=O)(=O)NCC4CCCO4)cc3)no2)CC1 (centres undefined)	.	6.3µM	-	-	-
Cc1ccc(NC(=O)Nc2nnc(-c3ccncc3)s2)cc1C	-	-[9.22 µM]	-	-	-[10 µM]
Cc1ccc(SC[C@H](c2ccccc2)N2CCN(CC(C)C)CCC2=O)cc1	32µM	-[9.22 µM]	-	-	-[10 µM]
CCC(C)(C)n1nnnc1CN1CCN(C(c2ccccc2)c2ccccc2)CC1	-	14µM	-	-	-[10 µM]
Cc1ccc(C)c2c1[nH]c1ccccc12	.	-	-	-	-
CN(C)C=Nc1ncc2c3ccccc3n(CCN(C)C)c2c1C#N	.	2.8µM	-	-	-[0.074 µM]
COC(CNC(=O)c1ccc2c3c(onc13)-c1ccccc1C2=O)OC	35µM	-[9.22 µM]	-	-	-[10 µM]
CCCCCCCCCn1c2c(c(=N)c3c1CCC3)CCCC2	-	-[9.22 µM]	-	-	-[10 µM]
C[C@@H]1COC(=O)O1	.	.	.	-	.
NCCCCCN	.	.	.	-	.
CC(=O)c1cccc(NC(=O)Nc2ccc(C(=O)N3CCOCC3)cc2)c1	-	10µM	-	-	-[10 µM]
SMILES	ERK EGF block	HTT aggregate	GLA inh pH 4.5	GLA spleen mod	HTT ATP protect
Cc1ccc(CSc2nnc(CC(=O)Nc3ccc(C)cc3)n2C)cc1	.	-	-	-	-
CCCCc1c(C)nc2ccc(Br)cc2c1SCCC#N	-	?	-	-	-[10 µM]
Cn1c(=N)c(S(=O)(=O)c2ccccc2)cc2c(=O)n3ccccc3nc21	.	3.2µM	-	-	-
CC(=O)OC[C@@H]1O[C@@H](O/N=C2/C[C@@H](O)[C@@H](O)[C@@H]3[C@@H]4C(=O)N(Cc5ccc6c(c5)OCO6)C(=O)[C@H]4CC[C@@H]23)[C@H](OC(C)=O)[C@H](OC(C)=O)[C@@H]1OC(C)=O	.	.	.	-[17.5 µM]	-[10 µM]
O=c1c(CCc2ccccc2)nc2cnc(Oc3ccccc3)nc2n1C1CC1	.	.	.	-	-
CC(=O)Oc1cc(C)c(OC(C)=O)c2ccccc12	.	?	.	.	-
CN(C)S(=O)(=O)c1ccc(N2CCN(S(=O)(=O)c3ccc(F)cc3)CC2)c(Cl)c1	.	10µM	-	-	-[10 µM]
